The nature of experiment [1]: small molecules captured by biotinylated probe aFSTL3 – biochemical, small-molecule microarray, fluorescence 635/667, stem cell growth factor project, primary screen (AID 1064).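 Note: measures binding of the biotinylated anti-FSTL3 antibody to printed compounds.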 Conditions: higher = more signal.
A short description of experiment [2]: binders from COS7 lysate, DM2A8 probe, primary screen, torsin A project, cell lysate, small-molecule microarray, fluorescence 635/667 (AID 1065). Conditions: higher = more signal, COS7 lysate expressing mutant human TOR1A.
A short description of experiment [3]: small molecules captured by biotinylated probe aFGF2 – biochemical, small-molecule microarray, fluorescence 635/667, stem cell growth factor project, primary screen (AID 1067).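 Note: measures binding of biotinylated aFGF2 protein to printed compounds on slides; z-score merges feature fluorescence and signal-to-noise across triplicate slides.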 Conditions: higher = more signal.
Experiment [4] is described as follows: small molecules captured by biotinylated probe aFGF10 – biochemical, small-molecule microarray, fluorescence 635/667, stem cell growth factor project, primary screen (AID 1071).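 Note: score merges 667 nm spot intensity and signal to noise from triplicate slides.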 The note with it: higher = more signal.
Experiment [5] addresses Neurogenic locus notch homolog protein 2 (Homo sapiens) (UniProt Q04721). Description: small molecules binding Notch2 protein – biochemical, small-molecule microarray, 635 nm fluorescence, stem cell growth factors, primary screen (AID 1073). Conditions: higher = more signal.
Experiment [6] concerns the target Pro-neuregulin-1, membrane-bound isoform (Homo sapiens) (UniProt Q02297). Description: small molecules binding neuregulin-1 protein – biochemical, small-molecule microarray, fluorescence 635/667, psychiatric disease protein project, primary screen (AID 1075).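 Note: score combines 667 nm spot fluorescence with signal to noise.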 Conditions: NRG1 binding, 635 nm fluorescence, higher = more signal.
Experiment [7] deals with Neuregulin-1 EGF-like domain. Description: small molecules binding NRG1 EGF domain – biochemical, small-molecule microarray, 635 nm fluorescence, primary screen (AID 1081).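 Note: binding of the protein to compounds printed on small-molecule microarray slides.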 Conditions: higher = more signal.
The nature of experiment [8]: FRG1 expression reporter modulators in myotubes – cell-based, C2C12 myotubes, firefly/Renilla luciferase, luminescence, FRG1 inhibition for FSHD, primary screen (AID 1084). The note with it: FRG1 promoter luciferase, higher = more signal, called active from +8 up or from −8 down.
Experiment [9] is described as follows: small molecules captured by biotinylated probe aFST – biochemical, small-molecule microarray, fluorescence 635/667, stem cell growth factor project, primary screen (AID 1086).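 Note: score merges 667 nm fluorescence with signal-to-noise of each printed compound spot.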 The note with it: higher = more signal.
Experiment [10] can be described thus: binders of probe aHhip on microarray, primary screen, stem cell growth factor project, biochemical, small-molecule microarray, fluorescence 635/667 (AID 1087).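 Note: score merges spot fluorescence at 667nm with spot signal to noise ratio.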 The note with it: higher = more signal.

Active and inactive are the calls of the source.

Chain of Neurogenic locus notch homolog protein 2 (Homo sapiens) (Q04721 whole entry, looked up, canonical isoform): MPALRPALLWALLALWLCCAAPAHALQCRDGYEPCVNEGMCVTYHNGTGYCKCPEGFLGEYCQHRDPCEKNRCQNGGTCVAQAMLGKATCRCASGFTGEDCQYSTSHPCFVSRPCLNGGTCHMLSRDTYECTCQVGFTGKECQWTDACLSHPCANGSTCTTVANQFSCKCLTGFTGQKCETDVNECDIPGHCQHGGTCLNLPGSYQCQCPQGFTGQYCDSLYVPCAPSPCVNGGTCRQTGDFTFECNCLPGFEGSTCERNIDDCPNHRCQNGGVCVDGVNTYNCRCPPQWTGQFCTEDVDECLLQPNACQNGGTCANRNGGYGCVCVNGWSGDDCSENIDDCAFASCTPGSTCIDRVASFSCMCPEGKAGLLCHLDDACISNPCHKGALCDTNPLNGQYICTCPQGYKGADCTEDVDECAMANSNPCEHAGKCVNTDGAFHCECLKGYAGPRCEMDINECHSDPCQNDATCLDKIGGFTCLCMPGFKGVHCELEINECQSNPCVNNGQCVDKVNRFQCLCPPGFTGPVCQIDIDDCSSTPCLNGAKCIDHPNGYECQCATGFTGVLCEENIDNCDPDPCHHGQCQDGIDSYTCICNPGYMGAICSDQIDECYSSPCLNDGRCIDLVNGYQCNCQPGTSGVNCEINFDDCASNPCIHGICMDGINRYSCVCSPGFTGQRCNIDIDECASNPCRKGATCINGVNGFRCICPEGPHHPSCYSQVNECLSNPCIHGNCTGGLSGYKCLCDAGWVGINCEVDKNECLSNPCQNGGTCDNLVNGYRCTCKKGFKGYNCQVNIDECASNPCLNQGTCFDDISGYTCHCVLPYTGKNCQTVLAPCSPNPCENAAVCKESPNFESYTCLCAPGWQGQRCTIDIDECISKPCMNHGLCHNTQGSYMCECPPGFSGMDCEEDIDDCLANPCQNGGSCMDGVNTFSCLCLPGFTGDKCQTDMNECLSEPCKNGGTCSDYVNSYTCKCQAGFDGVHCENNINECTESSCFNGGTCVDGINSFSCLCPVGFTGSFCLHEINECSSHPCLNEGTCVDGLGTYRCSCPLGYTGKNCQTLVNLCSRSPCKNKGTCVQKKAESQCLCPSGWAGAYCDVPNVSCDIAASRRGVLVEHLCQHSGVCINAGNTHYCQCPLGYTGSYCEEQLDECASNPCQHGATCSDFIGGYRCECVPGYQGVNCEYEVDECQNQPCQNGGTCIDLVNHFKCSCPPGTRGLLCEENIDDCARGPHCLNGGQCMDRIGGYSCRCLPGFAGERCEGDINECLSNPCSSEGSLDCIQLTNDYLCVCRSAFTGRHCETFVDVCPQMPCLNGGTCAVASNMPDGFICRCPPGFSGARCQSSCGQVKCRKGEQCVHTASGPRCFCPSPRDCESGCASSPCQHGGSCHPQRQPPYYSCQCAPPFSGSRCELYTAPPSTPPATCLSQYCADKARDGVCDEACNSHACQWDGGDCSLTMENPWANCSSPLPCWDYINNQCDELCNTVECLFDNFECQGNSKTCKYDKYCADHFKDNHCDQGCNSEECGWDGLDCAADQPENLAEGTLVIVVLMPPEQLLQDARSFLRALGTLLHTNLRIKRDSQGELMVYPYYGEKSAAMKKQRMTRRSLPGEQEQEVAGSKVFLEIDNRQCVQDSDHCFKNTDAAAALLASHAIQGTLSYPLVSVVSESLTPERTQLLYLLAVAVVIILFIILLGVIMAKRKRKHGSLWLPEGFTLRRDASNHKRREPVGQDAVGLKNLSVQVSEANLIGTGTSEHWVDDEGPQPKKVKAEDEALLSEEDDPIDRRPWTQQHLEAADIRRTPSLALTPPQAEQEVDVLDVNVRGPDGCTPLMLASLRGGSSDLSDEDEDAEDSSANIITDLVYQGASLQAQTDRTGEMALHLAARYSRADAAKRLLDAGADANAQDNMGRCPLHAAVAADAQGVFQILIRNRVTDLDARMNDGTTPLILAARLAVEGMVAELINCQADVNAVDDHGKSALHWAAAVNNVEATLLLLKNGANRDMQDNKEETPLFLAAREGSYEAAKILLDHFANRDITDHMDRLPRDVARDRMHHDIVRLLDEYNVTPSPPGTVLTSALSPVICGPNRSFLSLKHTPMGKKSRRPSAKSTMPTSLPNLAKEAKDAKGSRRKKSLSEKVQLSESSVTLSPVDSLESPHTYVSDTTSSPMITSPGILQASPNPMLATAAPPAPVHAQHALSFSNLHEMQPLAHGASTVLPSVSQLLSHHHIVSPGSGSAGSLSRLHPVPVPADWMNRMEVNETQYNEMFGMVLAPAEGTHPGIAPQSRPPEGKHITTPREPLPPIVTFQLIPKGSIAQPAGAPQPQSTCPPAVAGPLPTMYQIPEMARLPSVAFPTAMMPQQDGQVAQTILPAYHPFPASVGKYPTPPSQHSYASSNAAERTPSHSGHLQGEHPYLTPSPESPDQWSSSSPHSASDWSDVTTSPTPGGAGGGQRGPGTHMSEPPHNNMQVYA
Chain of Pro-neuregulin-1, membrane-bound isoform (Homo sapiens) (Q02297 whole entry, looked up, the tested form may be a part, canonical isoform): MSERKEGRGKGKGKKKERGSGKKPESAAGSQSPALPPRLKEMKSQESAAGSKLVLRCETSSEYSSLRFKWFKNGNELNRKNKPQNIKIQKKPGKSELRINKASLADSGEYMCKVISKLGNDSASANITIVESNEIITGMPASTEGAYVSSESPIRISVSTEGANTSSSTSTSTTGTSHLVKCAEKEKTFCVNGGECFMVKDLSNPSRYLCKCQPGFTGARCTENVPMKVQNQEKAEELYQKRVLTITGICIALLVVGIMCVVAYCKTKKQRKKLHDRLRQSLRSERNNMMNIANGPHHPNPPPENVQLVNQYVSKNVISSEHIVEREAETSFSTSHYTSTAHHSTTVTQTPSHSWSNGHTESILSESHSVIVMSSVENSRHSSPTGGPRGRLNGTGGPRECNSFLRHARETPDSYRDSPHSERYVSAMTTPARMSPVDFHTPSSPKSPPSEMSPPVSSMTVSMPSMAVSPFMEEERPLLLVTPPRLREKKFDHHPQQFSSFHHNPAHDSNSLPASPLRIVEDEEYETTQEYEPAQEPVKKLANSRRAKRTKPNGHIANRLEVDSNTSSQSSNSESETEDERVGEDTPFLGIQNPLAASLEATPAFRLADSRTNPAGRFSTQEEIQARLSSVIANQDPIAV

As to `CCOC(=O)[C@H](Cc1ccccc1)NC(=O)OC1CC(CCC2CC(CC)=NO2)OC2(CCCC(COC(=O)NCCC(C)C)O2)C1` (stereo not given in full), the composite z-score is -0.436 in experiment [1]; -0.235 in experiment [2]; -0.0692 in [3]; 0.354 in experiment [4]; 0.165 in experiment [5]; 0.418 in [6]. Also, the values for the composite z-score in [7], in experiment [9] and in experiment [10] were 0.86, -0.0729 and -0.218, respectively. For the same compound, in [8], the z-score is 0.309 (inactive).
As to `COc1cccc([C@H]2Oc3ccc(OC)cc3C(=NOC[C@@H](O)COCc3ccco3)[C@@H]2O)c1`, the composite z-score in experiment [1] is -0.434; in experiment [2], 0.0488; in [3], -0.158; in experiment [4], -1.12; in experiment [5], -1.29; in experiment [6], -0.984. The results for the composite z-score in experiment [7], in experiment [9] and in [10] were -1.7, -0.625 and -0.388, respectively. Moreover, the z-score in experiment [8] is -0.765 (inactive).
Turning to `C[C@@H]1C=CCC(=O)OC[C@H]2O[C@@H](C=C[C@@H]2O)[C@H](C)C=CCC(=O)OC1`, the composite z-score was -0.711 in experiment [1]; 2.13 in [2]; -0.175 in experiment [3]; -0.32 in experiment [4]; -0.302 in experiment [5]; -1.03 in [6]. The figures for the composite z-score in experiment [7], in experiment [9] and in experiment [10] were 0.765, -0.291 and 0.28, respectively. For the same compound, the z-score in [8] was -1.28 (inactive).
Take `C[C@@H]1CC[C@H]2C(=O)O[C@@H](Cc3ccccc3)CN2[C@H]1c1ccc(Br)cc1`: the composite z-score is -0.395 in experiment [1]; 0.207 in [2]; -0.185 in [3]; -0.112 in experiment [4]; 0.526 in [5]; 0.649 in experiment [6]. Besides, the composite z-score in experiment [7] was 0.408; in experiment [9], 0.384; in experiment [10] it was -0.201. For the same compound, in [8], the z-score is -0.205 (inactive).
For `CO[C@@H]1C=CCC(=O)N2CCC[C@H]2C(=O)OC[C@@H](C)C(=O)OC[C@H]1C`, the composite z-score in experiment [1] was -0.605; in experiment [2], 1.7; in [3], -0.159; in experiment [4], 0.492; in experiment [5] it was 0.156; in experiment [6] it was -0.582. For the same compound, the results for the composite z-score in [7], in experiment [9] and in experiment [10] were 0.477, 0.274 and 0.238, respectively. In addition, in experiment [8], the z-score is -1.15 (inactive).
On to `COC(=O)NCC=Cc1nc(CCCO)co1`, for which the composite z-score in experiment [1] is -0.596; in experiment [2], 0.273; in [3], -0.0174; in [4], 0.525; in experiment [5], 0.623; in experiment [6], 0.177. For the same compound, the composite z-score in experiment [7] is 0.414; in experiment [9] it was 0.0512; in experiment [10], -0.287. In addition, the z-score in experiment [8] was -0.435 (inactive).
For the compound `COC(=O)[C@@H]1CC[C@H](C)[C@@H](c2ccc(C)cc2)N1C(=O)c1ccc(C=NOCC[C@@H]2C=C[C@H](OC(C)=O)[C@@H](COC(C)=O)O2)cc1`, the composite z-score is -0.381 in experiment [1]; 0.333 in experiment [2]; -0.11 in experiment [3]; 0.332 in [4]; 0.7 in experiment [5]; 0.102 in experiment [6]. Also, the composite z-score was found to be 0.61 in experiment [7], 0.0627 in experiment [9] and 0.0505 in experiment [10]. In experiment [8], the z-score is 0.579 (inactive).
`CC(CCN1CCc2nc(-c3ccccc3)c(-c3ccccc3)cc2C1)=NOC[C@@H](O)COCc1ccco1`: the composite z-score in experiment [1] is -0.278; in experiment [2], 0.424; in experiment [3], -0.0598; in experiment [4] it was 0.111; in experiment [5], 0.303; in experiment [6], 0.268. The composite z-score in experiment [7] is 0.792; in experiment [9] it was -0.0187; in experiment [10], -0.261. Moreover, the z-score in experiment [8] was 0.515 (inactive).
Take `CC(CCN1CCCc2nc(C)c(C)cc21)=NOC(C)CN1CCCCc2nc(C)c(C)cc21` (stereo not given): the composite z-score in experiment [1] was -0.213; in experiment [2], 0.854; in experiment [3], 0.0766; in experiment [4], 0.644; in [5], 1.51; in [6] it was 0.303. Besides, the composite z-score in experiment [7] is 1.13; in [9], 1.09; in [10] it was 0.815. Besides, the z-score in [8] was 1.21 (inactive).
In the case of `Cc1ccc(S(=O)(=O)N[C@H]2COC(=O)CC=C[C@H](C)[C@@H](NS(=O)(=O)c3ccc(C)cc3)COC(=O)CC=C[C@@H]2C)cc1`, the composite z-score in experiment [1] is -0.546; in experiment [2], 0.391; in experiment [3] it was 0.16; in experiment [4], 0.395; in experiment [5] it was 0.434; in experiment [6], -0.107. Besides, the composite z-score was 0.0446 in experiment [7], -0.118 in [9] and 0.166 in experiment [10]. Also, the z-score in experiment [8] is 1.41 (inactive).
As to `CC(C)CON=C1C[C@@H](O)[C@@H](O)[C@@H]2[C@@H]3C(=O)N(C4CCCCC4)C(=O)[C@@H]3CC[C@@H]12`, the composite z-score was -0.216 in experiment [1]; 1.2 in [2]; -0.0955 in experiment [3]; 0.0675 in experiment [4]; -0.0187 in [5]; 1.45 in experiment [6]. The composite z-score in experiment [7] was -0.115; in experiment [9], -0.0424; in experiment [10], -0.0994. For the same compound, in [8], the z-score is -0.0468 (inactive).
`CC(C)[C@@H](OCc1ccccc1)[C@H](C)C=NOC[C@@H](O)COCc1ccco1`: the composite z-score in [1] was -0.457; in experiment [2], 0.84; in experiment [3], -0.251; in experiment [4], -0.416; in experiment [5], -1.08; in [6] it was -0.417. Also, the composite z-score in experiment [7] is -0.569; in experiment [9], -1.53; in experiment [10], -0.302. Further, the z-score in experiment [8] was 0.887 (inactive).
In the case of `CCOC(=O)[C@H](Cc1ccccc1)NC(=O)CCC1CC(OC(=O)NCCc2ccc(F)cc2)CC2(CCCC(COC(=O)NCc3ccccc3)O2)O1` (stereo not given in full), the composite z-score is -0.434 in [1]; -0.0986 in experiment [2]; -0.0887 in experiment [3]; 0.854 in experiment [4]; 0.679 in [5]; 0.331 in experiment [6]. Also, the composite z-score in [7] was 0.903; in [9], 0.0791; in [10], -0.0994. The z-score in experiment [8] is 0.292 (inactive).
Consider `COC(=O)[C@@H]1CC[C@H](C)[C@@H](c2ccc(C)cc2)N1C(=O)c1ccc(C=NO[C@@H](C)c2cn([C@H](CO)Cc3ccccc3)nn2)cc1`, for which the composite z-score in experiment [1] is -0.612; in experiment [2] it was -0.0378; in experiment [3], -0.0943; in [4], 0.496; in experiment [5], 1.11; in [6] it was 0.327. Also, the composite z-score worked out at 0.477 in experiment [7], 0.517 in [9] and 0.25 in experiment [10]. Moreover, the z-score in experiment [8] is -3.25 (inactive).

These data come from PubChem BioAssay.
